Experimental findings from PubChem BioAssay (NCATS) are described below.

Active and inactive are the calls of the source. No rule for the calls is given here.
Potency is read from the fitted curve at half-maximal effect.

The assay relates to HIV-1 nucleocapsid protein NCp7 (binding to TG oligonucleotide). In words: HIV Nucleocapsid (AID 346).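 Also: potency is for inhibitors that block NC binding and lower polarization.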 Conditions: HIV-1 NC / fluorescein-TGTGTGTG probe, fluorescence polarization. The gist of the method:
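HIV-1 NC (100 nM) binding to fluorescein-labelled ssDNA TG4xF (10 nM) in Hepes pH 7.5, 250mM NaCl, 1uM ZnCl2, TCEP and 2-mercaptoethanol; compounds pin-transferred, 1 hr room temperature, fluorescence polarization read on CCD imager.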
Regarding `COc1ncc2nc(CCc3ccccc3)c(=O)n(Cc3cccs3)c2n1`, the Potency is > 20 µM (inactive).

Take `O=C(Oc1ccccc1)N1CCC2(CCCN(c3ccccn3)C2)CC1`: the Potency was > 20 µM (inactive).

For the compound `COCC(=O)N1CCC2(CC1)CN(C(=O)Nc1cccc(F)c1)C2`, the Potency was > 20 µM (inactive).

Consider `COc1ccc(CNc2nc(-c3cccc(C#N)c3)nc3ccccc23)c(OC)c1`, for which the Potency is > 20 µM (inactive).

As to `CCNc1ncc2nc(-c3cc(F)cc(F)c3)c(=O)n(Cc3cccs3)c2n1`, the Potency is > 20 µM (inactive).

On to `COc1ncc2nc(-c3ccc(Cl)cc3)c(=O)n(CCc3ccccc3)c2n1`, for which the Potency was > 20 µM (inactive).

For `COc1ccc(CNc2nc(-c3ccc(N(C)C)cc3)nc3ccccc23)c(OC)c1`, the Potency was > 20 µM (inactive).

Regarding `CC(=O)NCCNc1nc(-c2c(C)noc2C)nc2ccccc12`, the Potency is > 20 µM (inactive).

In the case of `COc1ccccc1CNc1nc(-c2c(C)noc2C)nc2ccccc12`, the Potency was > 20 µM (inactive).

As for `COc1ccc(-n2c(=O)c(C)nc3cnc(OC)nc32)cc1`, the Potency is > 20 µM (inactive).

With `O=C(c1cccc(F)c1)N1CCC2(CCCN(Cc3cc(C(F)(F)F)cc(C(F)(F)F)c3)C2)CC1`, the Potency is > 20 µM (inactive).

On to `c1ccc(Nc2ncnc3ccc(-c4ccoc4)cc23)cc1`, for which the Potency was > 20 µM (inactive).

As for `COc1cccc(Cn2c(=O)c(-c3cn(C)c4ccccc34)nc3cnc(N4CCOCC4)nc32)c1`, the Potency was > 20 µM (inactive).

For the compound `CN(C)c1ncc2nc(CCc3ccccc3)c(=O)n(CCC#N)c2n1`, the Potency was > 20 µM (inactive).

On to `COc1cccc(Cn2c(=O)c(-c3cc(F)cc(F)c3)nc3cnc(N4CCOCC4)nc32)c1`, for which the Potency is > 20 µM (inactive).

For the compound `CN1CC[C@@]2(CCCN(S(=O)(=O)c3ccccc3)C2)C1`, the Potency was > 20 µM (inactive).

`O=C(c1ccco1)N1CCC2(CCCN(c3ccncc3)C2)CC1`: the Potency is > 20 µM (inactive).

With `COc1ccccc1-c1ccc2ncnc(NCc3cccnc3)c2c1`, the Potency is > 20 µM (inactive).

With `N#Cc1ccc(CN2CCC3(CCNCC3)CC2)cc1`, the Potency is > 20 µM (inactive).

In the case of `CN1CCN(c2ncncc2-c2ccc(N(C)C)cc2)CC1`, the Potency is > 20 µM (inactive).

In the case of `O=c1c(-c2ccc(F)c(F)c2)nc2cncnc2n1C1CC1`, the Potency is > 20 µM (inactive).

`COc1ncc2nc(C)c(=O)n(Cc3cccs3)c2n1`: the Potency is > 20 µM (inactive).

As for `Cc1nc2cnc(Oc3cccc(Cl)c3)nc2n(CCC#N)c1=O`, the Potency is > 20 µM (inactive).

As for `O=c1c(-c2cccs2)nc2cnc(N3CCNCC3)nc2n1Cc1cccs1`, the Potency is > 20 µM (inactive).

Turning to `COc1cccc(-c2ccc3ncnc(NCc4cnc(C)cn4)c3c2)c1`, the Potency was > 20 µM (inactive).

`O=C(c1csnn1)N1CCC2(CCCN(c3ncccn3)C2)CC1`: the Potency is > 20 µM (inactive).

On to `Cc1cnc(CNc2ncncc2-c2cccc(C#N)c2)cn1`, for which the Potency is > 20 µM (inactive).

Take `COCCn1c(=O)c(-c2ccc(OC)cc2)nc2cnc(N3CCOCC3)nc21`: the Potency was > 20 µM (inactive).

Consider `Cc1cnc(CNc2ncncc2-c2ccccc2Cl)cn1`, for which the Potency was > 20 µM (inactive).

As for `CN(C)C(=O)c1ccc(-c2cncnc2NCCc2cnc[nH]2)cc1`, the Potency was > 20 µM (inactive).

In the case of `COc1cccc(-c2nccc(NCCc3c[nH]c4ccc(OC)cc34)n2)c1`, the Potency was > 20 µM (inactive).

With `CN(C)Cc1ccccc1-c1ccc2ncnc(NC3CC3)c2c1`, the Potency was > 20 µM (inactive).

Regarding `CN(C)Cc1ccccc1-c1nccc(N(C)C)n1`, the Potency is > 20 µM (inactive).

For the compound `COc1ccccc1-c1cncnc1NCc1cccnc1`, the Potency is > 20 µM (inactive).

As for `N#Cc1cccc(NC(=O)N2CC3(CCN(C(=O)c4ccco4)CC3)C2)c1`, the Potency was > 20 µM (inactive).

On to `Clc1ccccc1-c1cc(NCCN2CCOCC2)ncn1`, for which the Potency was > 20 µM (inactive).

As to `COc1ccc(CNc2ncncc2-c2ccc(C(=O)N(C)C)cc2)c(OC)c1`, the Potency was > 20 µM (inactive).

`O=c1c(CCc2ccccc2)nc2cnc(Oc3cccc(Cl)c3)nc2n1C[C@H]1CCCO1`: the Potency is > 20 µM (inactive).

Turning to `CN(Cc1ccco1)c1cc(-c2ccoc2)ncn1`, the Potency was > 20 µM (inactive).

As for `COc1cccc(Cn2c(=O)c(-c3ccc(F)cc3)nc3cnc(N4CCNCC4)nc32)c1`, the Potency is > 20 µM (inactive).
